Calls of active or inactive are those of the source. Entries that show only a call come without a potency. Calls follow the shape of the dose curve; as a rule, active = well fitted activation curve with a large enough effect in the repeat runs; inconclusive = weak or mixed curves; inactive = flat fitted curve, though single readings scatter.

The results in this text go back to PubChem BioAssay (Tox21).
Potency is read from the fitted curve at half-maximal effect.

A short description of the assay: A CellTox Green Cytotoxicity Assay to monitor cytotoxicity in HEK293 cells - 0 hour (AID 1224869). Also: nearly all actives have a fitted effect of over 50% in size. Conditions: CellTox Green fluorescence; series mostly up to 76.8 µM. The text has this: National Center for Advancing Translational Sciences [NCATS]
NIH Chemical Genomics Center [NCGC]
U.S. Environmental Protection Agency [EPA]
National Institutes of Environmental Health Sciences [NIEHS]
National Toxicology Program [NTP]
Cell-based models are critical for drug discovery. Determining the natural cytotoxic effects resulting from test compounds is an essential research activity. A CellTox Green Cytotoxicity Assay to monitor cytotoxicity in real time of continues cell culture during 40 hours of the compound treatment was used to screen Tox21 10K library compounds in Hek293 cells. CellTox Green Cytotoxicity Assay is a nonlytic, homogeneous, biofluorescent method to measure cytotoxicity in cell culture after experimental manipulation. The assay system uses a proprietary asymmetric cyanine dye that is excluded from viable cells but preferentially stains the dead cell's DNA. […] Viable cells produce no appreciable increases in fluorescence. Therefore, the fluorescence signal produced by the binding interaction with dead cell DNA is proportional to cytotoxicity.
The mixture of Hek293 cell suspension and reagents were dispensed at 600cells/6 ul/well in 1536-well tissue culture treated black solid bottom plates using a Multidrop dispenser. After the assay plates were incubated at a 37 C/5% CO2 incubator for 5 hours, 23 nL of compounds dissolved in DMSO, positive and negative controls was transferred to the assay plate by a pintool work station. The plates were incubated at 37 C for 40 hours. The fluorescence intensity were measured at 0h, 8h, 16h, 24h, 32h and 40h time points using ViewLux plate reader during compound treatment.
As to `Clc1ccccc1N1CCNCC1`, the Potency result was “inactive”.

On to `Nc1ccccc1Cl`, for which the Potency entry is “inactive”.

As to `O=C1CN2CCOC2(c2ccccc2Cl)c2cc(Cl)ccc2N1` (stereo not given), the Potency result is “inactive”.

Consider `ClC(Cl)(Cl)C(Cl)(Cl)Cl`, for which the Potency result was “inactive”.

On to `CCCCOC(=O)c1ccccc1C(=O)O`, for which the Potency result was “inactive”.

In the case of `CCSC(=O)N(CC)C1CCCCC1`, the Potency result was “inactive”.

`C1CCC(C2CCCCC2)CC1`: the Potency entry was “inactive”.

`CN1CCC(O)(c2ccc(F)cc2)C(C(=O)c2ccc(F)cc2)C1` (stereo not given): the Potency entry is “inactive”.

Turning to `O=NN1CCCCC1`, the Potency entry was “inactive”.

`CNC(=O)Oc1ccccc1C1OCCO1`: the Potency entry was “inactive”.

With `Cc1ncsc1CCCl`, the Potency result was “inactive”.

`CN1C(=S)CN=C(c2ccccc2)c2cc(Cl)ccc21`: the Potency is 5.35 µM (active).

Take `CCOC(=O)C1(c2ccccc2)CCN(CCc2ccc(N)cc2)CC1`: the Potency result was “inactive”.

Turning to `CC1(C(=O)Nc2ccc(O)c(Cl)c2Cl)CCCCC1`, the Potency entry is “inactive”.

Turning to `CN1CCN(C(=O)O[C@H]2c3nccnc3C(=O)N2c2ccc(Cl)cn2)CC1`, the Potency result is “inactive”.

For the compound `CC1(C)COP(Oc2ccccc2)OC1`, the Potency entry was “inactive”.

On to `CC(Oc1ccc(Oc2ncc(C(F)(F)F)cc2Cl)cc1)C(=O)O` (stereo not given), for which the Potency entry is “inactive”.

In the case of `O=C(N[C@H]1CN2CCC1CC2)c1cc2ccoc2cn1`, the Potency result is “inactive”.

Take `CC(C1CC1)C(O)(Cn1cncn1)c1ccc(Cl)cc1` (stereo not given): the Potency entry is “inactive”.

For `C=C(C)CN(CC)c1c([N+](=O)[O-])cc(C(F)(F)F)cc1[N+](=O)[O-]`, the Potency entry was “inactive”.

In the case of `OCCSCSCCO`, the Potency entry is “inactive”.

Consider `COc1cc(C[C@@H](C)N)c(OC)cc1C`, for which the Potency entry is “inactive”.

As to `COc1cc(OC)nc(NC(=O)NS(=O)(=O)c2ncccc2C(=O)N(C)C)n1`, the Potency result is “inactive”.

Consider `O=C(O)c1cccc(Cl)c1`, for which the Potency result is “inactive”.

In the case of `c1cc2c(c(N3CCNCC3)c1)OCCO2`, the Potency entry was “inactive”.

With `O=[N+]([O-])c1cccc2cccnc12`, the Potency result is “inactive”.

With `CCC(=O)C(CCN(C)C)(c1ccccc1)c1ccccc1`, the Potency result is “inactive”.

With `COc1cc2c(cc1OC)[C@@]13CCN4CC5=CCO[C@H]6CC(=O)N2[C@H]1[C@H]6[C@H]5C[C@H]43`, the Potency result is “inactive”.

Consider `Cc1cc(C)c(C(=O)P(=O)(C(=O)c2c(C)cc(C)cc2C)c2ccccc2)c(C)c1`, for which the Potency result was “inactive”.

For the compound `COc1ncc(F)c2nc(S(=O)(=O)Nc3c(F)cccc3F)nn12`, the Potency result is “inactive”.

In the case of `C=C(C)[C@@H]1CC=C(C=O)CC1`, the Potency result is “inactive”.

On to `O=S(=O)(O)C(F)(F)C(F)(F)C(F)(F)C(F)(F)C(F)(F)C(F)(F)F`, for which the Potency result was “inactive”.

`CCC1(c2ccccc2)C(=O)N=C(O)NC1=O` (stereo not given): the Potency result was “inactive”.

As for `CC1CN1P(=O)(N1CC1C)N1CC1C` (stereo not given), the Potency result was “inactive”.

As for `CCN(CC)C(C)C(=O)c1ccccc1` (stereo not given), the Potency entry is “inactive”.

For `CCOP(=S)(OCC)Oc1cc(-c2ccccc2)on1`, the Potency entry was “inactive”.

For the compound `Nc1n[nH]c(N)n1`, the Potency entry is “inactive”.

As to `ClCCOCOCCCl`, the Potency entry was “inactive”.

As to `CCOC(=O)NC(=S)Nc1ccccc1NC(=S)NC(=O)OCC`, the Potency result is “inactive”.

For the compound `C#C[C@]1(O)C=C[C@H]2[C@@H]3CCC4=CC(=O)CC[C@@H]4[C@H]3CC[C@@]21CC`, the Potency result is “inactive”.
